# Results as given in PubChem BioAssay (Tox21).
# Where “and” joins values, the source holds several entries; their conditions need not be identical. Equal entries are not always repeated. Results filed as inconclusive are left out. The source holds several records for some structures; these can differ, active in one and inactive in another. Calls of active or inactive are those of the source. Calls follow the shape of the dose curve; as a rule, active = well fitted inhibition curve with a large enough effect in the signal ratio in the repeat runs; inconclusive = weak or mixed curves, or effect the other way; inactive = flat fitted curve, though single readings scatter; the % refers to the signal ratio.
# Test: qHTS assay for small molecule disruptors of the mitochondrial membrane potential (AID 720635)
# Details: HepG2 mitochondrial membrane potential, Mito-MPS dye ratio; series mostly up to 83.2 µM; ratio activity, negative = MMP loss: at the top concentration
# Description: U.S. Tox21 Program National Center for Advancing Translational Sciences [NCATS] NIH Chemical Genomics Center [NCGC] U.S. Environmental Protection Agency [EPA] National Institutes of Environmental Health Sciences [NIEHS] National Toxicology Program [NTP] U.S. Food and Drug Administration [FDA] Tox21 Assay Overview: Mitochondrial membrane potential (MMP), one of the parameters for mitochondrial function, is generated by mitochondrial electron transport chain that creates an electrochemical gradient by a series of redox reactions. This gradient drives the synthesis of ATP, a crucial molecule for various cellular processes. Measuring MMP in living cells is commonly used to assess the effect of chemicals on mitochondrial function. […] The dye accumulates in the mitochondria of healthy cells as aggregates, with red fluorescence. The mitochondrial potential collapses and the dye can no longer accumulate in the mitochondria and remains in the cytoplasm in monomers, with green fluorescence.
# Tox21 Assay Protocol Summary: 2,000 HepG2 cells in 5 uL/well were dispensed into black, clear-bottom 1536-well plates using a Multidrop Combi (Thermo Scientific) dispenser. The assay plates were incubated overnight at 37C to allow cells to attach to the wells, followed by the transfer of 23 nL compound or DMSO vehicle by a pin tool (Kalypsys). The plates were incubated for 1 hr at 37C and 5% CO2, followed by the addition of 5 uL of 2X Mito-MPS dye (BD Biosciences) into each well using Flying Reagent Dispenser (Aurora Discovery) and then following 30 min incubation at 37C. Fluorescence intensity (490nm excitation and 535nm emission for monomers; and 540nm excitation and 590nm emissions for aggregates) was measured using an Envision plate reader.
# % is scaled to controls: 0 for no effect and ±100 for the full control effect; potency is read from the fitted curve at half-maximal effect.
Compound,"ratio activity, negative = MMP loss",Potency
Cc1cccc(Cc2cnc[nH]2)c1C,-19.3% (inactive),–
NC(=O)C(Cl)Cl,8.03% (inactive),–
c1ccc2c(c1)cc1ccc3cccc4ccc2c1c34,–,14 µM (active)
BrCCCBr,5.27% [at 95.3 µM] (inactive),–
COC(=O)N(OC)c1ccccc1COc1ccn(-c2ccc(Cl)cc2)n1,–,4.86 µM (active)
O=C(O)CCCCCCNC1c2ccccc2CCc2ccccc21,10.8% (inactive),–
CN1[C@@H]2CC[C@H]1CC(O)C2 (stereo not given in full),18.1% [at 95.3 µM] (inactive),–
COc1cnc(OC)n2nc(NS(=O)(=O)c3c(OCC(F)F)cccc3C(F)(F)F)nc12,8.95% (inactive),–
Brc1ccc(Oc2ccc(Br)cc2Br)c(Br)c1,–,17.2 µM (active)
CCN(CC)C(=S)S,–,2.98 µM (active) and inactive
CC(C)C(Nc1ccc(C(F)(F)F)cc1Cl)C(=O)OC(C#N)c1cccc(Oc2ccccc2)c1 (stereo not given),–,49 µM (active)
Oc1cc(Cl)cc(Cl)c1,–,9.79 µM (active)
COP(=S)(OC)Oc1ccc([N+](=O)[O-])c(C)c1,–,68.6 µM (active)
O=P(Cl)(Cl)Cl,9.62% [at 95.3 µM] (inactive),–
N#CCCl,-21.9% [at 95.3 µM] (inactive),–
ClC(Cl)C(Cl)(Cl)Cl,12.8% (inactive),–
Oc1ccc([C@H]2CNCc3c2ccc(O)c3O)cc1O,10.8% (inactive),–
ClC1=C(Cl)[C@]2(Cl)[C@@H]3[C@H]4C[C@H]([C@@H]5O[C@H]45)[C@@H]3[C@@]1(Cl)C2(Cl)Cl,–,16.8 µM (active) and 19.3 µM (active)
Oc1cccc(Cl)c1Cl,–,48.8 µM (active)
COP(=S)(OC)Oc1nc(Cl)c(Cl)cc1Cl,–,48.5 µM (active)

Compound,"ratio activity, negative = MMP loss",Potency
S=C=NCCc1ccccc1,–,38.6 µM (active)
CC[C@]1(O)CC[C@H]2[C@@H]3CCC4=CCCC[C@@H]4[C@H]3CC[C@@]21C,–,7.5 µM (active)
CCNS(=O)(=O)C(F)(F)C(F)(F)C(F)(F)C(F)(F)C(F)(F)C(F)(F)C(F)(F)C(F)(F)F,–,1.85 µM (active)
COP(=S)(NC(C)C)Oc1ccc(C)cc1[N+](=O)[O-] (stereo not given),–,24.3 µM (active)
CNN,-14.1% [at 95.3 µM] (inactive),–
Cc1ccccc1OP(=O)(Oc1ccccc1C)Oc1ccccc1C,–,17.3 µM (active)
CSC1=N[C@@](C)(c2ccccc2)C(=O)N1Nc1ccccc1,–,61.1 µM (active)
c1csc(-c2ccc(-c3cccs3)s2)c1,–,61.1 µM (active)
CC(Cc1ccc(OCC(=O)O)cc1)NCC(O)c1csc(C(F)(F)F)n1 (stereo not given),17.9% (inactive),–
CCOP(=O)(OCC)Oc1nc(Cl)c(Cl)cc1Cl,–,60.8 µM (active)
O=[N+]([O-])c1cc(C(F)(F)F)c(Cl)c([N+](=O)[O-])c1Nc1ncc(C(F)(F)F)cc1Cl,–,0.243 µM (active)
CCN(CC)Cc1nccn1-c1ccc([N+](=O)[O-])cc1C(=O)c1ccccc1Cl,-9.24% (inactive),–
C=CCOC(=O)c1ccccc1N,1.26% [at 95.3 µM] (inactive),–
C[C@H]1[C@H](c2ccc(Cl)cc2)SC(=O)N1C(=O)NC1CCCCC1,–,15.4 µM (active)
CCC[CH2][Sn]([CH2]CCC)([CH2]CCC)[CH2]CCC,–,4.86 µM (active)
COP(=O)(OC)Oc1ccc([N+](=O)[O-])cc1,-4.98% (inactive),–
CCCCn1cc[n+](C)c1 (tested in a mixture with another compound),13.9% (inactive),–
CN,10.2% [at 95.3 µM] (inactive),–
ClC1=C(Cl)[C@]2(Cl)[C@H]3[C@H]([C@@H]4C=C[C@H]3C4)[C@@]1(Cl)C2(Cl)Cl,–,30.6 µM (active) and 17.2 µM (active)
CNC(=O)CSP(=O)(OC)OC,12.7% (inactive),–
